The campaign covered roughly 3,300 compounds. About 280 (8.5%) were called active.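 How the source made its calls: active means mean growth inhibition over the two runs of 50% or more; inactive means mean growth inhibition under 50%.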 This excerpt belongs to a sample that is enriched for actives.
assay: A549 NSCLC cell proliferation inhibitors – ATP luminescence, human non-small cell lung line, primary screen (AID 371); details: at 10 µM, hits give high values;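 further: compound exposure lasted 72 h before the ATP read; 0% = untreated cell signal and 100% = no luminescence left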

Compound	growth inhibition
CC[C@H](C)C(=O)O[C@H]1C[C@@H](C)C=C2C=C[C@H](C)[C@H](CC[C@@H]3C[C@@H](O)CC(=O)O3)[C@H]21	64.9% (active)
COC(=O)c1[nH]c2cc(OC)ccc2c1NC(=O)CCN1CCCC(C)(C)C1	-5.32% (inactive)
COc1ccccc1N(Cc1cc2cccc(C)c2[nH]c1=O)C(=O)C(C)C	12.1% (inactive)
COc1ccc(OC)c(C2C(C#N)=C(N)Oc3cc(C)n(Cc4ccccn4)c(=O)c32)c1 (centres undefined)	-2.3% (inactive)
Cc1cccc(NC(=O)c2c(C)cc(=O)oc2C)n1	-3.57% (inactive)
COC(=O)c1ccc(Cn2c(O)c(N=O)c3ccccc32)o1	8.55% (inactive)
CCCN(CCC)C(=O)CC(c1ccc(F)cc1)c1ccco1 (centres undefined)	38.5% (inactive)
CCCC(=O)Nc1nn(CCC)c2nc3ccccc3cc12	-8.01% (inactive)
c1cncc(-c2nnc3sc(C4CCCCC4)nn23)c1	25.4% (inactive)
CCOc1ccc(C2=Nn3c(nnc3-c3cccnc3)SC2)cc1	22.4% (inactive)
CCc1nc2n[nH]c(N)c2c2c1CSC(C)(C)C2	12.5% (inactive)
Cc1cc(C)n(-c2c(F)c(F)c(CN3CCCCC3)c(F)c2F)n1	9.57% (inactive)
CN(C)CCC=C1c2ccccc2CCc2ccccc21	26.6% (inactive)
N#CCCn1cnc2c(=S)nc[nH]c21	5.6% (inactive)
COc1ccc(C(=O)N/C(N)=N/c2nc3ccccc3o2)cc1	28.8% (inactive)
CC(C)(C)C1CCC2(CC1)C(C#N)=C(SCC(=O)Nc1ccccc1)NC(=O)C2C#N (centres undefined)	70.2% (active)
COc1ccc(C(O)C(CN2CCOCC2)c2ccccc2)cc1 (centres undefined)	2.01% (inactive)
Clc1ccc(-n2ncc3c(NCc4cccs4)ncnc32)cc1	20.6% (inactive)
CCOC(=O)c1[nH]c2ccccc2c1N=CN(CC)CC	1.27% (inactive)
COc1cc2[nH]c3c(=O)n(CCN(C(C)C)C(C)C)cnc3c2cc1OC	5.76% (inactive)
CCOc1ccc(S(=O)(=O)N(C)C)cc1-c1nc2c(C(C)(C)C)nn(C)c2c(=O)[nH]1	-2.28% (inactive)
CCOC(=O)c1ccc(N=CC2=C(O)CC(c3ccco3)CC2=O)cc1 (centres undefined)	8.87% (inactive)
O=c1c2ccccc2ncn1Cc1ccco1	1.72% (inactive)
COc1cccc(-c2nc(NCCN3CCOCC3)c3ccccc3n2)c1O	80.7% (active)

Compound	growth inhibition
N=c1c(C(=O)NCc2ccccc2)cc2c(=O)n3ccccc3nc2n1Cc1ccco1	90.5% (active)
Oc1ccccc1-c1nc(NCc2ccco2)c2ccccc2n1	31.9% (inactive)
COc1ccccc1C1C(C#N)=C(N)Oc2cc(C)n(Cc3ccccn3)c(=O)c21 (centres undefined)	-10.3% (inactive)
Cc1coc2c(O)cc3c(c12)OC1(N2CCCCC2)C(=O)NCCCC31 (centres undefined)	91.4% (active)
Cn1c(NCc2cccnc2)nc2c1c(=O)n(Cc1ccccc1F)c(=O)n2C	18.8% (inactive)
CN(CCCCCC(=O)/C=N/O)Cc1ccccc1	1.07% (inactive)
COCc1[nH]nc2c1C(c1cccc(OC)c1)C(C#N)=C(N)O2 (centres undefined)	8.14% (inactive)
CC1(C)Cc2c(sc3nc(SCC(=O)NCc4ccco4)n(-c4ccccc4)c(=O)c23)CS1	22.8% (inactive)
COc1ccc(CN(C#N)c2nc(SC)nc(N(C)C)n2)cc1	32.9% (inactive)
CCCC(CCC(=O)Nc1ccc(C(=O)OC)cc1)C(=O)O (centres undefined)	5.31% (inactive)
Cc1ccc2c(=O)c(CN(C)C3CCN(C)CC3)c(C)[nH]c2c1C	5.56% (inactive)
CCCCCCc1cc2cc(C(=O)NC)c(=N)oc2cc1O	87.4% (active)
COc1cccc(N2CCN(c3ncnc4c3[nH]c3ccc(F)cc34)CC2C)c1 (centres undefined)	93% (active)
Cc1cc(C)nc(N(C#N)CN2C(=O)c3ccccc3C2=O)n1	-0.78% (inactive)
CCOC(=O)CSC1=C(C#N)C(=O)NC2(CCCCC2)S1	-4.21% (inactive)
COc1ccccc1-c1nnc2sc(C3CCCCC3)nn12	24.4% (inactive)
Cc1ccccc1OCC(O)Cn1c(N2CCN(c3ccccc3)CC2)nc2c1c(=O)[nH]c(=O)n2C (centres undefined)	3.03% (inactive)
CC[C@]1(O)C[C@@H]2CN(CCc3c([nH]c4ccccc34)[C@@](C(=O)OC)(c3cc4c(cc3OC)N(C)[C@H]3[C@@](O)(C(=O)OC)[C@H](OC(C)=O)[C@]5(CC)C=CCN6CC[C@]43[C@@H]65)C2)C1	71.8% (active)
O=C(NCCc1ccccc1)/C(=N\O)c1ccccc1	10.9% (inactive)
COc1cccc(-c2nc(N3CCN(Cc4ccccc4)CC3)c3ccccc3n2)c1O	6.86% (inactive)
COc1ccc(CCN2CCC(Nc3nc4ccccc4n3Cc3ccc(F)cc3)CC2)cc1	95.5% (active)
COC(=O)/C(=C1/Oc2cc(C)oc(=O)c2S1)C(F)(F)F	76.1% (active)
CCSC(SCC)[C@H](O)[C@@H](O)[C@H](O)[C@H](O)CO	-2.15% (inactive)
CCOC(=O)c1[nH]c2cc3c(cc2c1NC(=O)CN1CCc2ccccc2C1)OCO3	12.5% (inactive)

Compound	growth inhibition
COc1cc([C@@H]2c3cc4c(cc3[C@H](O)[C@H]3COC(=O)[C@H]23)OCO4)cc(OC)c1OC	66.9% (active)
COc1ccccc1-n1c(N)c(C(=O)NCC2CCCO2)c2nc3ccccc3nc21 (centres undefined)	52.9% (active)
COc1ccc(C2/C(=C(\O)c3ccc4c(c3)OCCO4)C(=O)C(=O)N2CCCN(C)C)cc1 (centres undefined)	-19.3% (inactive)
CCOC(=O)C(C)Oc1nc(Oc2ccccc2)nc(N(C)C)n1 (centres undefined)	6.36% (inactive)
O=C(O)C1CSC(CCc2ccccc2)N1 (centres undefined)	5.85% (inactive)
CCOC(=O)c1cc2c(=O)n3cccc(C)c3nc2n(Cc2cccnc2)c1=N	1.61% (inactive)
COc1ccc(/C(O)=C2/C(=O)C(=O)N(CCCN(C)C)C2c2ccc(C)o2)cc1Cl (centres undefined)	1.2% (inactive)
CN1CCN(CCCCOc2ccc(F)cc2)CC1	3.19% (inactive)
CCO/C(C)=N/n1c2nc3ccccc3nc2c2c(=O)n(CC(C)C)c(C)nc21	3.19% (inactive)
COc1ccc(C(=O)N2CCCC(c3ccccc3)C2)cc1 (centres undefined)	19% (inactive)
Cc1cc(O)ccc1-c1cnc2ccccc2n1	13% (inactive)
COc1cc(-c2nn3c(-c4ccccn4)nnc3s2)cc(OC)c1OC	-8.06% (inactive)
COC1=CC(=O)CC(C)C12Oc1c(Cl)c(OC)cc(OC)c1C2=O (centres undefined)	51.2% (active)
CCOC(=O)c1c(C)[nH]sc1=S	3.75% (inactive)
COc1cccc(NC(=O)CC2SC(=Nc3ccccc3)NC2=O)c1 (centres undefined)	19.4% (inactive)
CCOC(=O)c1[nH]c2ccc(OC)cc2c1C	12.4% (inactive)
Cc1noc(NS(=O)(=O)c2ccc(NC(=O)COc3ccccc3)cc2)c1C	-8.3% (inactive)
Cc1ccc(OCC(=O)N(C)CCc2ccccn2)cc1	-1.84% (inactive)
Cc1ccc2cc(CNC(C)(C)C)c(=O)[nH]c2c1	-14.5% (inactive)
Fc1ccc2[nH]c3c(N4CCN(c5ccccc5)CC4)ncnc3c2c1	90.1% (active)
CSc1nc(NC(C)=O)nc(C)c1Cl	3.88% (inactive)
Cc1cccc(OCC(=O)NCC(=O)n2nc(C)cc2C)c1	1.47% (inactive)
COc1cc2nc(N3CCN(C(=O)c4ccco4)CC3)nc(N)c2cc1OC	82.5% (active)
OCCN=C(c1ccccc1)C12CN3CN(CN(C3)C1)C2	-0.01% (inactive)

Compound	growth inhibition
COc1cccc(-c2nc(NC(C)C)c3ccccc3n2)c1O	77.9% (active)
CCOc1ccc(/C(O)=C2/C(=O)C(=O)N(CCN(C)C)C2c2ccccc2)cc1Cl (centres undefined)	-0.75% (inactive)
CCOC(=O)c1[nH]c2ccc(OC)cc2c1NC(=O)CN1CCN(c2ccccn2)CC1	0.14% (inactive)
CCN(CC)CCN1C(=O)c2ccccc2NC1c1cc(OC)c(OC)c(OC)c1 (centres undefined)	0.59% (inactive)
COc1ccc(OC)c(C2C(C(=O)c3sc(C)nc3C)=C(O)C(=O)N2CCN2CCOCC2)c1 (centres undefined)	5.82% (inactive)
CCOC(=O)CNC(=O)CNC(=O)c1ccc(OC)cc1	2.92% (inactive)
O=c1[nH]c2ccccc2n1CCCN1CCN(C(c2ccccc2)c2ccccc2)CC1	90.4% (active)
COCCNc1nc2c(c(=O)n(Cc3ccc(OC)cc3)c(=O)n2C)n1C	12.2% (inactive)
N#Cc1nc(-c2ccccc2Cl)oc1N1CCCCC1	25.2% (inactive)
NC(=O)CSc1nnc2n(-c3ccccc3)c(=O)c3c4c(sc3n12)CCCCC4	46% (inactive)
COc1ccc(NC(=O)Nc2cccc(C(=O)N3CCOCC3)c2)cc1OC	1.01% (inactive)
Cc1nnc2n(Cc3ccccc3)c(=O)c3c4c(sc3n12)COC(C(C)C)C4 (centres undefined)	72.3% (active)
CC1(C)Cc2nc(NCCCO)c(C#N)cc2CO1	-0.91% (inactive)
COCCOC(=O)c1c(C)nc(SCC(=O)Nc2ccc(OC)cc2)c(C#N)c1-c1ccco1	5.46% (inactive)
O=c1[nH]nc2n1CCCCC2	2.49% (inactive)
CCOC(=O)c1oc2cc(O)cc(C)c2c(=O)c1-c1cscn1	4.18% (inactive)
Fc1ccc2[nH]c3c(N4CCSCC4)ncnc3c2c1	59.6% (active)
CCOC(=O)c1n[nH]c2ccccc12	-3.73% (inactive)
COC(=O)c1cc(Br)c(=O)n(Cc2ccc3c(c2)OCO3)c1	9.14% (inactive)
CCCCCSc1nc(C)c(CC(=O)O)c(=O)[nH]1	-2.49% (inactive)
Cc1cccn2c(=O)c3cc(C(=O)NCc4cccnc4)c(=N)n(C)c3nc12	-1.19% (inactive)
O=C(Nc1ccccn1)NC(C(F)(F)F)C(F)(F)F	0.87% (inactive)

From PubChem BioAssay AID371 (SRMLSC, 2006)
